Where “and” joins values, the source holds several entries; their conditions need not be identical. Equal values may be shown once. About 2,100 (0.66%) of roughly 320,000 compounds were called active. Roughly 53% stayed inconclusive and do not appear here. Calls come from the whole dose curve; as a rule, active = well fitted inhibition curve with a large enough effect in the signal ratio, with a control signal flat (not every such curve was filed as active); inconclusive = small, poorly fitted or top-dose-only effect, or effect the other way, or a change in a side signal; inactive = flat fitted curve, though single readings scatter; the % refers to the signal ratio. What follows is part of a selection rich in actives, with near analogues and random picks from the rest.
Test: qHTS Assay for Lipid Storage Modulators in Drosophila S3 Cells;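 for cell number change: cells counted by Cell Tracker Red CMTPX staining in the red channel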; for lipid storage change, negative = inhibition: % is set by controls: 0 for no effect and ±100 for the full control effect
Settings: BODIPY lipid droplet fluorescence, 18-24 h, cells fed with added oleic acid; cell number change: measured here: cell count max response; series mostly up to 46.1 µM; lipid storage change, negative = inhibition: at the top concentration
In short: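 Drosophila S3 cells got compounds at several concentrations plus oleic acid (400 uM solution). Laser-scanning cytometry with 488 nm excitation read lipid droplets at 500-530 nm and cells at 575-640 nm. Percent activity was relative to 20 uM Triacsin C.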
Potency is the fitted concentration of half-maximal effect.

Row | Compound | Potency | cell number change | outcome | lipid storage change, negative = inhibition
1 | Cn1c(=O)oc2cc(S(=O)(=O)NCc3ccco3)ccc21 | – | 0.921% | – | 1.46% (inactive)
2 | COc1ccc(N(C(=O)CNC(=O)c2cccs2)C(C(=O)NCC2CCCO2)c2ccccc2)c(OC)c1 (stereo unspecified) | – | 5.71% | – | 22.3% (inactive)
3 | CCc1ccc(NC(=O)CN2C(=O)CC(C)S(=O)(=O)c3ccccc32)cc1 (stereo unspecified) | 20.6 µM (active) | 4.2% | – | –
4 | Cc1ccc(C(=O)N[C@H](C(=O)OCc2cc(=O)n3c(n2)sc2ccccc23)C(C)C)cc1 | – | -15.4% | – | -0.413% (inactive)
5 | COc1ccc(OC)c(-c2csc(NC(=O)C3CSC4(C)CCC(=O)N34)n2)c1 (stereo unspecified) | – | – | – | 24.3% (inactive)
6 | CCCCC(C)(O)C/C=C/[C@H]1[C@H](O)CC(=O)[C@@H]1CCCCCCC(=O)OC (stereo partly specified) | 23.1 µM (active) | -1.2% | – | –
7 | CCOC(=O)C1=C(Nc2ccccc2)CC(C)(O)C(C(=O)OCC)C1c1ccc(Cl)cc1 (stereo unspecified) | 1.16 µM (active) | 12.7% | – | –
8 | O=C(CCSc1nc(-c2ccc3c(c2)OCO3)cc(C(F)(F)F)n1)NCc1ccccc1 | – | -16.9% | – | -11.3% (inactive)
9 | CC(C)c1onc(C(=O)N2CCOCC2)c1[N+](=O)[O-] | – | -0.564% | – | 2.21% (inactive)
10 | C[C@H](NC(=O)C1(c2ccccc2)CCN(C(=O)[C@H]2CSCN2C(=O)OC(C)(C)C)CC1)C(=O)O | -15.3% and -9.67% | – | – | –
11 | O=C(O)CNS(=O)(=O)Cc1ccccc1 | – | 2.83% | – | 5.11% (inactive)
12 | CCN1CCCC1CNC(=O)C(=O)NC (stereo unspecified) | – | 1.27% | – | -3.62% (inactive)
13 | O=C(CN1CCC(C(=O)c2ccc(F)cc2)CC1)Nc1ccc(F)cc1 | – | -11.2% | – | -21.6% (inactive)
14 | O=C(NC(Cc1ccccc1)C(=O)O)/C(=C/c1ccccc1)NC(=O)c1ccccc1 (stereo unspecified) | – | -7.82% | – | -12.2% (inactive)
15 | O=C(NCCO)C1(c2ccc(Cl)cc2)CCCC1 | 20.6 µM (active) | -14.3% | – | –
16 | C=CCc1ccccc1OCCn1nnc2ccccc21 | – | -12.8% | – | -11.5% (inactive)
17 | CC(C)c1ccc(OCC(=O)NC(C)c2ccccc2)cc1 (stereo unspecified) | – | -6.3% | – | -29.5% (inactive)
18 | O=C(NCc1ccccc1)c1onc(CSc2nc3ccccc3[nH]2)c1C(=O)NCc1ccccc1 | 14.6 µM (active) | -26.6% | – | –
19 | O=C(/C=C/c1ccc2c(c1)OCO2)Nc1nncs1 | – | 12.8% | – | 2.26% (inactive)
20 | COc1ccccc1NS(=O)(=O)c1cc(NC(=O)CCNC(C)=O)ccc1C | – | 9.21% | – | 6.34% (inactive)
21 | CC(CNC(=O)c1cc(Cl)ccc1[N+](=O)[O-])NC(=O)c1cc(Cl)ccc1[N+](=O)[O-] (stereo unspecified) | – | -7.89% | – | -13.7% (inactive)
22 | Cc1cc(C)cc(NC(=O)N2CCC(NC(=O)c3ccccc3C)CC2)c1 | – | 4.64% | – | 0.091% (inactive)
23 | COc1ccc(CNC(=O)CN2C(=O)NC(C)(c3cccc(Br)c3)C2=O)cc1 (stereo unspecified) | – | 15.2% | – | 11.7% (inactive)

Row | Compound | Potency | cell number change | outcome | lipid storage change, negative = inhibition
24 | COc1ccc(OC)c(S(=O)(=O)N2CCCC(C(=O)N3CCC(C(N)=O)CC3)C2)c1 (stereo unspecified) | – | – | inactive | –
25 | Nc1cccc2c1C(=O)N(C(=O)/C=C/c1ccc(F)cc1)C2=O | – | -29.8% | – | -17.9% (inactive)
26 | COc1cc2c(C(=O)N(C)c3ccc(F)cc3)cn(C)c(=O)c2cc1OC | – | -28.8% | – | 19.8% (inactive)
27 | CCc1cc2c(=O)c(-c3nc4ccccc4n3C)c(C)oc2c(CN2CCOCC2)c1O | – | – | inactive | –
28 | Cc1ccc(-c2ccc(CCC(=O)O)n2Cc2ccco2)cc1 | – | 19.5% | – | 1.97% (inactive)
29 | CCOc1ccccc1C(=O)NN1C(=O)C2CCCCC2C1=O (stereo unspecified) | – | 2.53% | – | -3.41% (inactive)
30 | CCCn1c(NC(=O)c2ccc(C)cc2)nc2ccccc21 | – | – | inactive | –
31 | O=C(CNc1cccc(S(=O)(=O)N2CCCC2)c1)Nc1cccc(Br)c1 | – | 14.3% | – | 12.9% (inactive)
32 | COc1cc(/C=C2\SC(=S)N(CC(=O)O)C2=O)ccc1OS(=O)(=O)c1ccc(C)cc1 | – | -2.94% | – | -18.6% (inactive)
33 | O=C(CNC(=O)COc1ccccc1)NCc1ccccc1F | – | 0.16% | – | -0.841% (inactive)
34 | Cc1cccc(NC(=O)N2CCCC(CNC(=O)c3ccccc3Cl)C2)c1C (stereo unspecified) | 20.6 µM (active) | -15% | – | –
35 | CN1/C(=C\C(=O)c2cccs2)Sc2ccccc21 | – | 18.5% | – | 24.2% (inactive)
36 | O=C(CNC(=O)C1CCCCC1)Nc1cc(Cl)cc(Cl)c1 | – | – | inactive | –
37 | CCOC(=O)c1cc(C)sc1NC(=O)CN1CCN(C(=O)c2ccco2)CC1 | – | 16.2% | inactive | –
38 | CCCN(CC(=O)Nc1ccccc1OC)C(=O)CCC(=O)c1ccc(Cl)s1 | – | -12.8% | – | -3.74% (inactive)
39 | CCC(C)(C)NC(=O)CN(C(=O)C(=O)Nc1ccc2c(c1)OCCO2)C1CC1 | 1.16 µM (active) | -1.67% | – | –
40 | Cc1cccc(C)c1NC(=S)NN1CCN(C)CC1 | 23.1 µM (active) | -31.3% | – | –
41 | CC(=O)N/N=C(\C)CC(=O)Nc1cccc(C(F)(F)F)c1 | – | 5.44% | – | -3.97% (inactive)
42 | N/C(=N\OC(=O)Cc1ccccc1[N+](=O)[O-])c1cccc(Br)c1 | – | -2.3% | – | -1.94% (inactive)
43 | Cc1ccc(S(=O)(=O)N2CCN(S(=O)(=O)N3CCC(C)CC3)CC2)c(C)c1 | – | 12.8% | inactive | –
44 | COc1ccc(CC(=O)Nc2ccc(-c3noc(-c4ccc(Cl)cc4)n3)cc2)cc1 | – | -6.7% | inactive | –
45 | Clc1ccc(-c2nnc(N3CCOCC3)o2)cc1 | – | 3.72% | – | 4.05% (inactive)
46 | Cc1cccc2c1N(CCCOc1ccccc1)C(=O)C2=O | – | 4.6% | – | -12.5% (inactive)

— PubChem BioAssay AID2685 (National Center for Advancing Translational Sciences (NCATS), 2010)
